# The panel holds about 79,000 compounds, 15% with a hit somewhere; the sample as a whole holds those more often. Calls of active or inactive are those of the source. Rule as the data show it: active = growth inhibition above about 70%; inactive = the rest.
# Assay: NCI Yeast Anticancer Drug Screen. Data for the rad50EPP+ strain (AID 151);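 also: 0% = growth of vehicle-treated control cultures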
# Settings: S. cerevisiae rad50 mutant strain, at 1.2 µM, stronger effect = higher value
# In short: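 Measured: growth inhibition of rad50EPP+ yeast. Reference: vehicle-treated controls. Screen uses strains with defined genetic alterations in DNA damage repair or cell cycle control.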
row,Compound,growth inhibition
1,CCOP(=O)(OCC)C(Cc1ccccc1)N=C(c1ccccc1)c1ccccc1 (centres undefined),8% (inactive)
2,CCc1ncnc2cc(OCC3CO3)c(OC)cc12 (centres undefined),8% (inactive)
3,CCOC(=O)[C@H]1Nc2ccccc2C2c3ccccc3CC21 (some centres undefined),6% (inactive)
4,O=CNc1ccc2c(c1)C(=O)c1ccccc1-2,5% (inactive)
5,CCOc1ccc2c(c1)c(CC(=O)O)cn2C,6% (inactive)
6,OC1CSCCCSCCSCCCSC1,-30% (inactive)
7,N#Cc1c(N)[nH]c2ccc(Sc3ccccc3)cc12,3% (inactive)
8,Cc1ccc(-c2ccc(Nc3c4ccccc4nc4ccccc34)cc2)cn1,22% (inactive)
9,c1ccc2c(c1)NC(NC1Nc3ccccc3N1)N2,9% (inactive)
10,OC(COc1cccc2ccccc12)CN1CCOCC1 (centres undefined),-5% (inactive)
11,CCC/C(Cl)=N\OC(=O)Nc1ccc(Br)cc1,26% (inactive)
12,COc1ccc(/C=C2\SC(=S)N(/C=C/c3nc4ccccc4[nH]c3=O)C2=O)cc1OC,1% (inactive)
13,O=C(NNc1ccnc2cc(Cl)ccc12)/C(=C\c1ccccc1Cl)NC(=O)c1ccccc1,17% (inactive)
14,CSC1=NNC(SC)=NN1,-4% (inactive)
15,Cc1c(C2=C(Br)C(=O)N(C)C2=O)c(=O)n(C)c(=O)n1C,0% (inactive)
16,NCCNc1ccc(NCCN)c2c1C(=O)c1c(O)ccc(O)c1C2=O,30% (inactive)
17,Cn1c(=O)c(-c2ccccc2)c(N=[N+]=[N-])c2ccccc21,-15% (inactive)
18,CCCCCCCCCCCCCCCCCCOCC(O)COP(=O)(O)OCC1OC(n2cc(F)c(=O)[nH]c2=O)CC1O (centres undefined),42% (inactive)
19,CCS(=O)(=O)c1ccc(/C=C/C=N/NC(=S)NCC(C)C)cc1,3% (inactive)
20,CCC(=O)Oc1c(Cl)cc(Cl)c2ccccc12,-2% (inactive)

row,Compound,growth inhibition
1,COc1cc2c3c(cccc3c1)C(=O)N(CCN(C)C)C2=O,-23% (inactive)
2,CN(C)c1ccc(C(C#N)=C(C#N)C#N)cc1,1% (inactive)
3,O=C(CCCN1CCC2(CC1)CC(=O)N(N1CCCCCC1)C2=O)c1ccc(F)cc1,-2% (inactive)
4,O=C1C2C(C(=O)N1c1ccc(OCc3ccccc3)cc1)C1c3ccccc3C2C2CCCCN21 (centres undefined),-1% (inactive)
5,CCN(CC)CCC(=O)c1ccc(Oc2ccc(F)cc2)cc1,-9% (inactive)
6,O=Nc1c(NO)ccc2nn(-c3ccccc3)nc12,22% (inactive)
7,CC(=O)SCCC[Si](C)(C)CCCSC(C)=O,-3% (inactive)
8,O=C(O)C1CCCCC1c1c2ccc(=O)c(O)c-2oc2c(O)c(O)ccc12 (centres undefined),-9% (inactive)
9,Cc1ccc(NN(NC(=O)OC(C)C)C(=O)OC(C)C)cc1,5% (inactive)
10,O=C1c2ccccc2C(=O)c2cc(CBr)ccc21,27% (inactive)
11,Cc1c(C(Cc2ccccc2N(C)C(=O)/C=C\C(=O)O)c2c[nH]c3ccccc23)c2ccccc2n1C (centres undefined),-6% (inactive)
12,CC(C)/C(Cl)=N\OC(=O)Nc1ccc(F)cc1,1% (inactive)
13,O=C1OC(=O)C2CCCC3CCCC1C32 (centres undefined),42% (inactive)
14,CCOC(=O)C(NC(=O)c1ccccc1)(N1CCN(c2cc3c(cc2F)c(=O)c(C(=O)O)cn3C2CC2)CC1)C(F)(F)F (centres undefined),-1% (inactive)
15,COc1ccc(NC(=S)N/N=C(\c2ccccc2)c2ccccn2)cc1,0% (inactive)
16,C=CCC1=C(C)C(OC(=O)/C=C/c2ccccc2)CC1=O (centres undefined),-1% (inactive)
17,NNc1c(F)c(F)cc(F)c1F,2% (inactive)
18,COP(=O)(OC)/C(=C\C1=CN(C(c2ccccc2)(c2ccccc2)c2ccccc2)CN1)NC=O,2% (inactive)
19,COC(=O)c1cc(-c2ccc(C)cc2)[nH]c(=O)c1C#N,-5% (inactive)

# Source: PubChem BioAssay (NCI)
